A number with no mark means an inactive call. Results filed as inconclusive are left out. Active and inactive are the calls of the source. Calls come from the whole dose curve; as a rule, active = well fitted curve in the direction sought with a large enough effect; inconclusive = small, poorly fitted or top-dose-only effect, or another doubt; inactive = no such curve, though single readings can be large; an effect the other way counts as inactive or inconclusive.

The target of assay [1] is Glutathione peroxidase 1 (Homo sapiens) (UniProt P07203). The experiment in a line: Primary qHTS Assay for Inhibitors of Recombinant Selenoprotein Glutathione Peroxidase 1 (GPX1) (AID 1845191). For activity, negative = inhibition: % is set by controls: 0 for no effect and ±100 for the full control effect. Note: nearly all actives have a fitted effect of over 65% in size. In a few lines: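 NADPH consumption tracked by fluorescence at 340/450 nm between t=0 and t=15 min, room temperature. Final mix: 10 nM GPX1, 100 nM glutathione reductase, 1 mM GSH, 0.5 mM NADPH, 0.5 mM cumene hydroperoxide, 0.01% BSA; 30 min compound–enzyme preincubation.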
Glutathione peroxidase 1 (Homo sapiens), sequence (P07203 whole entry, looked up): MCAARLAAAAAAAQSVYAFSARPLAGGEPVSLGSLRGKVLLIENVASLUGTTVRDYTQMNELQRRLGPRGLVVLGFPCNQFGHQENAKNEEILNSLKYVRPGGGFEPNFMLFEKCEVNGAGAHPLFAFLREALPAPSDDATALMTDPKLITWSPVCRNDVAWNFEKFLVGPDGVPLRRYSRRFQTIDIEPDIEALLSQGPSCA
Background: qHTS replaces the single test concentration by a dilution series.

Assay [2] concerns the target Phospholipid hydroperoxide glutathione peroxidase GPX4 (Homo sapiens) (UniProt P36969). The assay is described as follows: Primary qHTS Assay for Inhibitors of Recombinant Selenoprotein Glutathione Peroxidase 4 (GPX4) (AID 1845192). For activity change, negative = inhibition: series mostly up to about 50 µM; % is set by controls: 0 for no effect and ±100 for the full control effect. Note: nearly all actives have a fitted effect of over 65% in size. In a few lines:
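NADPH consumption followed by fluorescence at 340/450 nm, t=0 and after 15 min at room temperature. Reaction started with cumene hydroperoxide (0.5 mM final) after 30 min compound–GPX4 preincubation; final 200 nM GPX4, 100 nM GR, 1 mM GSH, 0.5 mM NADPH.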

For assay [3], the target named is Luciferin 4-monooxygenase (Photinus pyralis) (UniProt P08659). The experiment in a line: Primary firefly luciferase (FLuc) qHTS assay for identification of artifact compounds. (AID 1845220).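 For activity change, negative = inhibition: series mostly up to about 54 µM; plate controls were DMSO vehicle for no effect and no enzyme for full effect.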 Note: nearly all actives have a fitted effect of over 60% in size. The procedure, abridged:
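Compounds sat 15 min at room temperature with 10 uM luciferin and 10 uM ATP (pH 7.6 Tris acetate). Firefly luciferase (10 nM final) was then added, and luminescence was read 5 min later. Data normalized to no-enzyme and DMSO controls were Hill-fitted.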

The nature of assay [4]: Primary fluorescence-based thiol-reactive (MSTI) qHTS assay for identification of artifact compounds. (AID 1845221).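 For activity change, negative = thiol reactive: series mostly up to about 54 µM; thiol-reactive compounds lower the probe fluorescence signal.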 Note: nearly all actives have a fitted effect of over 65% in size. Note: potency is the fitted concentration of half-maximal effect. The procedure, abridged: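 Reactivity toward the thiol probe MSTI (4 uM) is scored by fluorescence at Ex/Em 525/598 nm after 1 h at room temperature. Acetyl-MSTI and MSTI define the activity scale.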
In assay [5] the test system is Nanoluciferase (engineered Oplophorus gracilirostris luciferase). The experiment in a line: Primary Nanoluciferase (NLuc) qHTS assay for identification of artifact compounds. (AID 1845222).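 Note: series mostly up to about 54 µM; 0% = DMSO and -100% = no enzyme.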 The procedure, abridged:
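Luminescence from secreted NLuc (filtered, 1:55-diluted S16 cell medium) read 5 min after Nano-Glo substrate; compounds preincubated 15 min, RT. Hill fits of inhibition normalized to DMSO and no-enzyme.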

Assay [6] in a line: Primary redox qHTS assay for identification of artifact compounds. (AID 1845223).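 Note: 0% = DMSO and 100% = reference compound.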 The procedure, abridged: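 Redox-cycling detection via DTT (250 uM final) oxidation coupled to Amplex Red (25 uM)/HRP (250 mU/mL) in HBSS. 15 min preincubation plus 30 min after DTT, room temperature. Ex/Em 525/598 nm; 4-parameter Hill fit against DMSO and 10 uM DA3003.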

Phospholipid hydroperoxide glutathione peroxidase GPX4 (Homo sapiens), sequence (P36969 whole entry, looked up): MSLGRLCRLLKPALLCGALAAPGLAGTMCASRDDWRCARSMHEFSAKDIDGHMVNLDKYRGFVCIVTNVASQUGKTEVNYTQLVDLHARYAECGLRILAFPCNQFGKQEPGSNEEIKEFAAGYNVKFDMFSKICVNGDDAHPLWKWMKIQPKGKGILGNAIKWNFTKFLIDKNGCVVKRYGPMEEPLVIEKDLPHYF

With `O=C(OCC(O)CO[C@@H]1O[C@H](C(=O)O)[C@@H](O)[C@H](O)[C@H]1O)c1ccccc1` (some centres undefined), the Potency result in assay [1], in assay [2], in assay [3], in assay [5] and in assay [6] was “inactive” in each case. Moreover, in assay [4], the Potency was 6.56 µM (active).

Take `COc1c(C)c(OCC=C(C)C)cc2c1CNC2=O`: the Potency result in assay [1], in assay [2], in assay [3], in assay [4], in assay [5] and in assay [6] was “inactive” each time.

In the case of `CC(C)=C1CC2[C@](C)(CC[C@@H](OC(=O)C3(C)OC3C)[C@@]2(C)O)CC1=O` (some centres undefined), the Potency entry in assay [1], in assay [2], in assay [3], in assay [4], in assay [5] and in assay [6] was “inactive” in each case.

As to `COC(=O)C1=CO[C@@H](O[C@@H]2O[C@H](CO)[C@@H](O)[C@H](O)[C@H]2O)[C@H]2[C@@H]1C=C[C@]21C=C([C@H](C)OC(=O)/C=C/c2ccc(O[C@@H]3O[C@H](CO)[C@@H](O)[C@H](O)[C@H]3O)cc2)C(=O)O1`, the Potency entry in assay [1], in assay [2], in assay [3], in assay [4], in assay [5] and in assay [6] was “inactive” throughout.

With `CC1(C)CC[C@]2(C(=O)O)CC[C@]3(C)C(=CCC4[C@@]5(C)CC[C@H](O[C@H]6O[C@H](C(=O)O)[C@@H](O)[C@H](O[C@@H]7O[C@H](CO)[C@H](O)[C@H](O)[C@H]7O)[C@H]6O)C(C)(C)C5CC[C@]43C)[C@@H]2C1` (some centres undefined), the Potency entry in assay [1] and in assay [2] was “inactive” in each case. The activity change, negative = inhibition in assay [3] was 1.03% [at 11.6 µM]. In addition, the activity change, negative = thiol reactive in assay [4] is 239% [at 11.5 µM]. Also, the activity, negative = inhibition in assay [5] is 2.24% [at 11.6 µM]. In assay [6], the redox activity (% of DA3003) was 8.43% [at 11.5 µM].

As to `CC1(C)CC[C@]2(C(=O)O)CC[C@]3(C)C(=CCC4[C@@]5(C)C[C@@H](O)[C@H](O)[C@@](C)(CO)C5CC[C@]43C)C2C1` (some centres undefined), the Potency entry in assay [1], in assay [2], in assay [3], in assay [4], in assay [5] and in assay [6] was “inactive” in each case.

`CC1=C[C@H]2[C@@H](CC1=O)[C@H](C)C[C@H](O)[C@H]2C(C)C`: the Potency result in assay [1], in assay [2], in assay [3], in assay [4], in assay [5] and in assay [6] was “inactive” each time.

Take `CCC(C)C(C(=O)O)N1Cc2c(OCC=C(C)C)c(C)c(OC)c(C(=O)O)c2C1=O` (centres undefined): the Potency entry in assay [1], in assay [2], in assay [3], in assay [4], in assay [5] and in assay [6] was “inactive” in each case.

On to `NC[C@H]1CCC[C@@H](CNC(=O)[C@@H](Cc2c[nH]c3ccccc23)NC(=O)N2CCC3(C=Cc4ccccc43)CC2)C1`, for which the Potency entry in assay [1], in assay [2], in assay [3], in assay [4], in assay [5] and in assay [6] was “inactive” throughout.

In the case of `CN1CCN(C(=O)c2cc3cc(Cl)ccc3[nH]2)CC1`, the Potency result in assay [1], in assay [2], in assay [3], in assay [4], in assay [5] and in assay [6] was “inactive” each time.

For `O=C(O)CC(CCc1ccccc1)OC1OC(CO)C(O)C(O)C1O` (centres undefined), the Potency entry in assay [1], in assay [2], in assay [3], in assay [5] and in assay [6] was “inactive” each time. In assay [4], the Potency was 5.21 µM (active).

Turning to `CC[C@H](NC(=O)c1c(O)c(-c2ccccc2)nc2ccccc12)c1ccccc1`, the Potency result in assay [1], in assay [2], in assay [3], in assay [5] and in assay [6] was “inactive” throughout. For the same compound, the Potency in assay [4] was 2.67 µM (active).

Regarding `C=C1CCC(OC(C)=O)C2(C)CC3OC(=O)C(C)=C3CC12` (centres undefined), the Potency entry in assay [1], in assay [2], in assay [3], in assay [4], in assay [5] and in assay [6] was “inactive” each time.

On to `COc1ccc(C2(O)c3c(ccc4c3OC(C)(CCC=C(C)C)C=C4)NC(=O)C2OC)cc1` (centres undefined), for which the Potency result in assay [1], in assay [2], in assay [3], in assay [4], in assay [5] and in assay [6] was “inactive” throughout.

Regarding `Cc1noc2c1-c1ccccc1C(c1ccc(Cl)cc1)=N[C@H]2CC(N)=O`, the Potency result in assay [1], in assay [2], in assay [3], in assay [4], in assay [5] and in assay [6] was “inactive” throughout.

For `OCC1OC(Oc2cc(O)cc(/C=C/c3ccc(OC4OC(CO)C(O)C(O)C4O)cc3O)c2)C(O)C(O)C1O` (centres undefined), the Potency entry in assay [1], in assay [2], in assay [3], in assay [4], in assay [5] and in assay [6] was “inactive” in each case.

With `CC1(O)CCC2C(C3C1CCC3(C)O)C2(C)C` (centres undefined), the Potency entry in assay [1], in assay [2], in assay [3], in assay [4], in assay [5] and in assay [6] was “inactive” each time.

As to `CC1(C)CC[C@]2(C(=O)O[C@@H]3O[C@H](CO)[C@@H](O)[C@H](O)[C@H]3O)CC[C@]3(C)C(=CCC4[C@@]5(C)C[C@H](O)[C@H](O[C@@H]6O[C@H](C(=O)O)[C@@H](O)[C@H](O)[C@H]6O)[C@@](C)(CO)C5CC[C@]43C)C2C1` (some centres undefined), the Potency result in assay [1] and in assay [2] was “inactive” each time. The outcome in assay [3] was “inactive [at 11.6 µM]”. In addition, the activity change, negative = thiol reactive in assay [4] is 8.46% [at 11.5 µM]. In assay [5], the activity, negative = inhibition was 1.06% [at 11.6 µM]. Moreover, the redox activity (% of DA3003) in assay [6] is -11.2% [at 11.5 µM].

On to `C[C@@H]1O[C@@H](O[C@H]2[C@H](O[C@H]3[C@H](O[C@H]4CC[C@@]5(C)C(CC[C@]6(C)C5CC=C5[C@@H]7CC(C)(C)C[C@@H](O)[C@]7(C)CC[C@]56C)[C@@]4(C)CO)O[C@H](C(=O)O)[C@@H](O)[C@@H]3O)O[C@H](CO)[C@H](O)[C@@H]2O)[C@H](O)[C@H](O)[C@H]1O` (some centres undefined), for which the Potency result in assay [1] and in assay [2] was “inactive” in each case. The activity change, negative = inhibition in assay [3] was 0.671% [at 11.6 µM]. Besides, the activity change, negative = thiol reactive in assay [4] is 67.3% [at 11.5 µM]. The activity, negative = inhibition in assay [5] was 4.57% [at 11.6 µM]. Further, in assay [6], the redox activity (% of DA3003) was 10.7% [at 11.5 µM].

The record behind these values is PubChem BioAssay (NCATS).
